# High-throughput results (PubChem)
# Fluorescein fluor – qHTS Assay for Spectroscopic Profiling in Fluorescein Spectral Region. max fluorescein-equivalent concentration, M. Compound autofluorescence, 480/540 nm, fluorescein-equivalent; hits give high values. 59,000 tested, 0.91% active; in the data active = max fluorescein-equivalent concentration above about 10 nM; inconclusive = between about 1.1 nM and that limit
#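 Tris 100 mM pH 8.0; 15 min RT; CCD read, ex 480/em 540 nm. Output: fluorescein-equivalent concentration per compound concentration, from six-point dye series on each plate.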
# Texas Red fluor – qHTS Assay for Spectroscopic Profiling in Texas Red Spectral Region; Compound fluorescence, Texas Red channel, 547/618 nm; hits give high values; max dye-equivalent concentration, M; 59,000 tested, 0.06% active; AID 587, 2007; in the data active = max dye-equivalent concentration above about 10 nM; inconclusive = between about 1.1 nM and that limit
#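 Texas Red-region profiling: compounds in 100 mM Tris pH 8.0 were read at 547/618 nm after 15 min at room temperature. Intensities were normalized against a six-point Texas Red standard series to give dye-equivalent concentration.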
# Rhodamine fluor – qHTS Assay for Spectroscopic Profiling in Rhodamine Spectral Region; Rhodamine-region fluorescence, 547/598 nm, Tris buffer; hits give high values; max dye-equivalent concentration, M; 59,000 tested, 0.05% active; AID 594, 2007; in the data active = max dye-equivalent concentration above about 11 nM; inconclusive = between about 1.1 nM and that limit
#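 Compounds in 100 mM Tris buffer, pH 8.0, were incubated 15 min at room temperature, then read at 547 nm excitation and 598 nm emission. Fluorescence was normalized against a per-plate six-point rhodamine standard curve as dye-equivalent concentration.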
# A488 autofl – qHTS Assay for Spectroscopic Profiling in A488 Spectral Region | max dye equivalency, M | 59,000 tested, 0.1% active | AID 591, 2007 | compound autofluorescence, A488 spectral region, dye equivalency; Compound Type: qHTS ECL - MLSMR
#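 Autofluorescence read at ex 480/em 540 nm after 15 min RT in 100 mM Tris pH 8.0; compound signal normalized to A488 standard series on each plate, reported as dye-equivalent concentration at each test concentration.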
# Resorufin autofl – qHTS Assay for Spectroscopic Profiling in Resorufin Spectral Region | max dye-equivalent concentration, M | 59,000 tested, 0.04% active | AID 588, 2007 | Compound fluorescence, resorufin region 547/598 nm, buffer; hits give high values
#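 Intrinsic fluorescence profiled in the resorufin window (ex 547 nm, em 598 nm) after 15 min at room temperature in pH 8.0 Tris buffer (100 mM); responses normalized against a six-point resorufin standard series as dye-equivalent concentration.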
# A647 autofl – qHTS Assay for Spectroscopic Profiling in A647 Spectral Region | Compound fluorescence, A647 channel (570/671 nm), Tris buffer | max dye-equivalent concentration, M | 59,000 tested, under 10 active | AID 592, 2007;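 note: values scaled relative to a standard on each plate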
#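 Compounds pinned into 100 mM Tris pH 8.0, 15 min at room temperature, then read with 570 nm excitation/671 nm emission filters. Fluorescence normalized to an on-plate six-point Alexa 647 standard curve, giving dye-equivalent concentration per compound concentration.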
# * hit, by the source's call; i = inactive; ? = inconclusive; ! = a repeat was not active. This is a sample that favours compounds with a hit; in the whole collection about 0.95% have one here. Unless noted, the rule behind the calls is not given here.
SMILES,Fluorescein fluor,Texas Red fluor,Rhodamine fluor,A488 autofl,Resorufin autofl,A647 autofl
Nc1cc(-c2ccncc2)c[nH]c1=O,1.08e-08M*,i,i,i,i,5.08e-08
CCCN1CC=C2C(C#N)=C(N)C(C#N)(C#N)C(c3cccc(OC)c3OC)C2C1 (centres undefined),5.33e-08M*,i,i,?,i,3.1e-09
CCOC(=O)N1CCN(c2cc(NCCC(=O)O)c3c4c(onc24)-c2ccccc2C3=O)CC1,7.99e-08M*,?,?,?,i,3.62e-08
c1ccc(Cn2nnc3c(NCCN4CCOCC4)ncnc32)cc1,i,i,i,i,i,1.75e-08
CCOC(=O)c1c(C)[nH]c(C=Nc2ccccc2)c1O,1.73e-08M*,?,i,i,i,3.61e-08
CCCOc1ccc(N)cc1N,1.86e-08M*,i,i,i,i,1e-09
CCn1nc(-c2ccccc2)c2nc3ccccc3nc21,2.42e-07M*,i,i,1.2e-08M*,i,1e-09
COc1ccc(OC)c(/C=c2\sc3nc(-c4cccs4)nn3c2=O)c1,1.77e-07M*,i,i,?,i,2.4e-09
CC1CCCN(c2nc3ccccc3nc2C(C#N)C(=O)OC2CCCCC2)C1 (centres undefined),1.42e-08M*,?,i,i,i,1.04e-08
NC(=O)c1cc2ccc(O)cc2oc1=Nc1ccccc1,?,i,i,i,i,2.49e-08
N#CC1=C(N)SC(N)=C(C#N)C1c1ccnc2ccccc12,?,i,i,i,i,4.42e-08
CC(NC(=O)c1ccco1)c1ccc2c(c1)OCCO2 (centres undefined),?,i,i,i,i,3.86e-08
CCN1C(=O)/C(=C/N2CCc3ccccc32)SC1=S,2.17e-07M*,i,i,1.27e-08M*,i,1.28e-08
O=C(CCNS(=O)(=O)c1ccccc1F)NCc1ccc2c(c1)OCO2,i,?,i,i,i,4.4e-09
O=C(c1ccco1)N1CCN(c2nc3ccccc3n3nnnc23)CC1,1.02e-08M*,?,i,i,i,4.25e-08
CCOC(=O)c1sc(NC(=O)CSc2n[nH]c(-c3ccccc3)n2)c(C#N)c1C,?,i,i,i,i,1.15e-08
Nc1nnc(SCC(=O)N2CCN(c3ccccc3)CC2)s1,?,i,i,i,i,3.16e-08
CC(=O)O[C@]1(C)N=NC2(CCCCC2)O1,i,i,i,i,i,1.97e-08
CCCn1nc(-c2ccccc2)c2nc3ccccc3nc21,2.01e-07M*,i,i,1.12e-08M*,i,3.55e-08
N#CCCn1c(=O)c(-c2cccs2)nc2cnc(N3CCOCC3)nc21,1.3e-08M*,i,i,i,i,3.27e-08
CCOc1ccccc1C1C(C#N)=C(N)SC(N)=C1C#N,1.26e-08M*,i,i,i,i,9e-09
CN(C)c1ncc2nc(-c3cccs3)c(=O)n(CCC#N)c2n1,3.65e-08M*,i,i,?,i,9.3e-09
Cn1nc(C(=O)Nc2sccc2C(N)=O)ccc1=O,i,i,i,i,i,4.5e-09
CN(C)c1ccc(NC(=O)CCCc2ccccc2)cc1,?,?,i,i,i,3.91e-08
N#CC(C(=O)NCCc1ccccc1)c1nc2ccccc2nc1N1CCCCC1 (centres undefined),1.25e-07M*,i,i,?,i,3.9e-09
SMILES,Fluorescein fluor,Texas Red fluor,Rhodamine fluor,A488 autofl,Resorufin autofl,A647 autofl
COC(=O)c1cn[nH]c1N,i,i,i,i,i,4.6e-09
N#CC1=C(N)OC2=C(CCC/C2=C/c2ccoc2)C1c1ccoc1 (centres undefined),1.37e-08M*,?,i,i,i,5.2e-09
N#CC1=C(N)C(C#N)(C#N)[C@H](c2ccoc2)[C@H]2CN(Cc3ccccc3)CC=C12,3.51e-08M*,?,i,?,i,2.2e-09
CCCCOC(=O)C(C#N)c1nc2ccccc2nc1N1CCOCC1 (centres undefined),2.89e-08M*,i,i,?,i,5.9e-09
CCC(c1nnnn1Cc1ccc(F)cc1)N(CCCO)Cc1cc2cc3c(cc2[nH]c1=O)OCO3 (centres undefined),i,?,i,i,i,4.7e-09
CNc1oc(Cc2ccccc2)nc1S(=O)(=O)c1ccccc1,i,?,i,i,i,3.6e-09
Cc1noc(C)c1S(=O)(=O)NCC(=O)O,?,i,i,i,i,3.12e-08
Cc1ccccc1-n1c(=O)cc(N2CCC3(CC2)OCCO3)[nH]c1=O,i,i,i,i,i,2.1e-09
COc1cc(N2C(=O)c3ccccc3C2=O)c(Cl)cc1C(=O)OCC(=O)NCc1ccco1,i,i,i,i,i,1e-09
CSc1nnc2c(n1)OC(c1cccn1C)N(C(C)=O)c1ccccc1-2 (centres undefined),i,i,i,i,i,2.33e-08
Cc1ccc(C(=O)CSc2nnc(-c3ccccc3N)n2C)cc1,?,i,i,i,i,9.4e-09
Cc1ccccc1CNc1ncnc2c1ncn2[C@@H]1O[C@@H](CO)[C@H](O)[C@@H]1O,2e-08M*,?,i,i,i,1.2e-09
O=C(c1ccc(N2CCOCC2)cc1)c1cccs1,i,i,i,i,i,8.7e-09
N#CC1=C(N)Oc2n[nH]c(-c3cccs3)c2C1c1ccco1 (centres undefined),1.01e-07M*,?,?,?,?,1e-09
C=Cc1c(C)c2cc3[nH]c(cc4nc(cc5nc(cc1[nH]2)C(C)=C5CCC(=O)O)C(CCC(=O)O)=C4C)c(C)c3C=C,?,1.01e-08M*,i,i,i,7.58e-08
O=C(NCc1ccccc1F)C1CCN(C(=O)NCc2ccccc2)CC1,i,i,i,i,i,1.49e-08
c1coc(CNc2c3c(nc4ncnn24)CCC3)c1,i,i,i,i,i,2.9e-09
